Consider 89 compounds from PubChem BioAssay AID2629 (Broad Institute, 2010).

Screen size: about 320,000 compounds; about 1,900 (0.59%) were called active. What follows is part of a selection rich in actives, with near analogues and random picks from the rest. A number with no mark means an inactive call. Cut-off read from the data, not from the text of the source: active = inhibition mostly above about 10% (no sharp cut-off); inactive = mostly below about 6.7%.

The target in the assay is Protein LANA1 (Human herpesvirus 8 type P (isolate GK18)) (UniProt Q9QR71). In words: blockers of LANA interaction with H2A/H2B – biochemical, FP readout, HTS, primary screen (AID 2629). Particulars: cell-free LANA-H2A/H2B peptide, fluorescence polarization, hits give high values, concentration not given here. (Polarisation of emitted light reports the rotation of a fluorescent probe.)
Chain of Protein LANA1 (Human herpesvirus 8 type P (isolate GK18)) (Q9QR71 whole entry, looked up): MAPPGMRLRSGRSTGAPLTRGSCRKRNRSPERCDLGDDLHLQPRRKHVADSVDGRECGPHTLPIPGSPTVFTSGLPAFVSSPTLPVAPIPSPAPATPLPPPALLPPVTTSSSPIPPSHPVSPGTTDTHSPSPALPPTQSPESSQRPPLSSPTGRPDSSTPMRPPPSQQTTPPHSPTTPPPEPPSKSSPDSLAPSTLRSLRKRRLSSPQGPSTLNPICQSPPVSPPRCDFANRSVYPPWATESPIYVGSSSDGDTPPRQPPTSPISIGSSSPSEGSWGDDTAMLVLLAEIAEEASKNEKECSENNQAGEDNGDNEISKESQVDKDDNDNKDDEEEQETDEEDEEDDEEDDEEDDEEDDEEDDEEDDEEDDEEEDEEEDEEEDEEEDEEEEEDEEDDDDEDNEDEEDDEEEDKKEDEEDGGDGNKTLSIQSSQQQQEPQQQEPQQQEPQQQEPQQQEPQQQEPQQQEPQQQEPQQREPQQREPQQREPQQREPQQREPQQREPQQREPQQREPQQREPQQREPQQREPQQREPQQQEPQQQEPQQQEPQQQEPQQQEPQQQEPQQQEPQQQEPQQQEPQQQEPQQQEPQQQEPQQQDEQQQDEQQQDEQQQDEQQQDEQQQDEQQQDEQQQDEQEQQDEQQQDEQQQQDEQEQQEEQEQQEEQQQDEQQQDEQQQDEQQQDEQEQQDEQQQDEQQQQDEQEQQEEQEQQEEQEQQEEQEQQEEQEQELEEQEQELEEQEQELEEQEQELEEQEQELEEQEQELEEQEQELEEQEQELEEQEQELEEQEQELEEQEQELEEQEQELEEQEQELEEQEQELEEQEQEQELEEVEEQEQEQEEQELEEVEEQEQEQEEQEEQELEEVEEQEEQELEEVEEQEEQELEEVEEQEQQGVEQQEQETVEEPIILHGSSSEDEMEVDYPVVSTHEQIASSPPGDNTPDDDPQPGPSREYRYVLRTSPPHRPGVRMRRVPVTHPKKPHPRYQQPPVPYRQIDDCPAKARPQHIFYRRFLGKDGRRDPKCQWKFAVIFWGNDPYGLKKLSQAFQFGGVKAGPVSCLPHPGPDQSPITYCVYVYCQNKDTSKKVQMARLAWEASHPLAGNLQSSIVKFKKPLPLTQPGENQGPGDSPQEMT
By inhibition is commonly meant the relative decrease from the control value, in per cent. As for `CCOC(=O)C(NS(=O)(=O)c1ccc(C)cc1)(C(F)(F)F)P(=O)(OCC(C)C)OCC(C)C` (centres undefined), the inhibition was -0.856%.
As to `COc1ccc(NC(=O)CCCN2C(=O)C(c3ccccc3)Oc3cccnc32)cc1` (centres undefined), the inhibition was 12.5% (active).
For `Cn1c(C(=O)OC(C(=O)NC2CCCCC2)c2ccccn2)cc2sccc21` (centres undefined), the inhibition is -2.12%.
For the compound `CN(C)C(=O)c1nc2ccc(Cl)cn2c1CNCc1cccc(OC(F)(F)F)c1`, the inhibition is 1.63%.
Consider `COC(=O)[C@H](C)[C@H]1C[C@]1(C)[C@H](NC(=O)OCc1ccccc1)c1ccccc1`, for which the inhibition was -3.43%.
For `CCOc1ccc(CC(=O)NCCS(=O)(=O)N2CCN(c3ccccc3)CC2)cc1`, the inhibition is 7.98%.
As for `COc1ccc(F)cc1C(=O)C1CCCN(C(=O)CCc2ccccn2)C1` (centres undefined), the figure is -0.521%; as for `COc1ccc(C(=O)NC(C)Cn2nc(C)cc2C)cc1OC1CCN(C(C)=O)CC1` (centres undefined), 16.1% (active).
Regarding `Cc1noc(C)c1NC(=O)Nc1ccc2c(c1)C(=O)N([C@H](C)CO)C[C@H](C)[C@@H](CN(C)S(=O)(=O)c1cn(C)cn1)O2`, the inhibition is 546% [above what the read-out allows, likely interference] (active).
Turning to `COc1ccc(OC)c(NC(=O)CSc2nc(N)c(-c3ccccc3)c(=O)[nH]2)c1`, the inhibition was 4.91%.
Consider `CCC(C)[C@H](NC(=O)N1c2ccccc2NC(=O)[C@@H]1C(C)C)C(=O)N[C@@H](Cc1ccccc1)C(=O)O` (some centres undefined), for which the inhibition is 0.386%.
Consider `Cc1ccccc1-n1nc(C)c2cc(C(=O)NC3CC3)sc21`, for which the inhibition is 0.464%.
In the case of `CCc1c(C)nc2ncnn2c1N1CCC(C(=O)NCc2ccc3c(c2)OCO3)CC1`, the inhibition was 0.84%.
`O=S(=O)(Nc1ccccc1N1CCOCC1)c1ccc(Cl)s1`: the inhibition is 4.05%.
`O=C(Nc1ccccc1)/C(=C\c1ccco1)NC(=O)c1ccco1`: the inhibition was 4.48%.
In the case of `COc1ccc(C(=O)/C=C/c2cccnc2)c(OC)c1`, the inhibition is 0.568%.
Under `CCc1ccc(OCC(=O)NCC(c2ccc(Cl)cc2)N2CCCCC2)cc1` (centres undefined) stands -1.04%; under `COc1ccc(C2N=C(N)N=C(N)N2c2ccccc2)cc1OC` (centres undefined), -6.16%.
Turning to `COc1ccc(/C=C(/NC(=O)c2ccco2)C(=O)Nc2ccc(C(C)=O)cc2)cc1`, the inhibition is 3.73%.
Consider `Cc1ccc2c(c1)N(CC(=O)NCCCN1CCCCC1)C(=O)c1cccnc1O2`, for which the inhibition is 3.43%.
Regarding `O=C(CSC1=Nc2ccccc2C2=NC(CC(=O)NCc3ccco3)C(=O)N12)NCc1ccco1` (centres undefined), the inhibition was -2.02%.
In the case of `CC1Cc2cc(/C(O)=C3\C(=O)C(=O)N(Cc4cccnc4)C3c3ccccc3F)ccc2O1` (centres undefined), the inhibition was 12.2% (active).
For `Cc1ccccc1-n1cc(CNC(=O)CC2C(=O)NCCN2C/C=C/c2ccccc2)cn1` (centres undefined), the inhibition was -1.56%.
Consider `CCCCCCCCCCOC(=O)Cn1c(COc2ccc(C)cc2)[n+](C)c2ccccc21`, for which the inhibition is 15.8% (active).
Under `FC(F)(F)c1nnc2c3ccccc3c(Cl)nn12` stands 8.62%; under `CN(CC(=O)Nc1c(Cl)cccc1Cl)C(=O)CNC(=O)C1CCCCC1`, -5.68%; under `COC(=O)C1=C(C(=O)OC)C2(OC1c1ccc(Br)cc1)C(=O)c1ccccc1C2=O` (centres undefined), 3.44%.
Under `Cn1cc(CN2CCC(C(O)CCc3ccccc3)CC2)c(-c2ccccc2F)n1` (centres undefined) stands 1.03%.
Under `Cc1cccn2c(=O)c(/C=C(\C#N)C(N)=O)c(N3CCCCCC3)nc12` stands 6.27%.
Take `CN(Cc1ccc(CNC[C@H]2O[C@@H](n3cnc4c(N)ncnc43)[C@H](O)[C@@H]2O)o1)S(C)(=O)=O`: the inhibition was 1.32%.
For `CC(=O)Nc1ccc(S(=O)(=O)NNC(=O)CCc2ccccc2)cc1`, the inhibition is -3.72%.
For `CC(C)(C)n1c(=O)[nH]c2c(c1=O)CCC2`, the inhibition was 23.6% (active).
Regarding `COc1ccc(NC(=O)CSc2nc(N)c(-c3ccccc3)c(=O)[nH]2)cc1`, the inhibition was 12.1% (active).
For `Cc1cc(Nc2cc(N3CCN(C)CC3)nc(Sc3ccc(NC(=O)C4CC4)cc3)n2)n[nH]1`, the inhibition is 1.71%.
Under `O=C(Nc1ccccc1C(=O)N1CCCCCC1)c1ccccc1Cl` stands -5%; under `COc1ccc([C@H]2[C@H](C(C)=O)N3N=Cc4ccccc4C3C23C(=O)OC(C)(C)OC3=O)cc1` (some centres undefined), 0.0257%.
Regarding `CC1=NN(C(=O)c2ccccc2Br)C(O)(c2cccnc2)C1` (centres undefined), the inhibition was -0.482%.
On to `Cc1ccc(C(=O)COC(=O)c2cccc(N3C(=O)c4c(C)nc5ccccc5c4C3=O)c2)cc1C`, for which the inhibition was 14.6% (active).
On to `CCCCN=C1N/C(=C\c2ccco2)C(=O)N1c1ccccc1`, for which the inhibition is -4.75%.
For `O=C(C1=C(O)C(=O)N(Cc2ccccc2)C1c1cccnc1)c1ccco1` (centres undefined), the inhibition was 10.9% (active).
Under `Cc1ccc(S(=O)(=O)N2CCC(Oc3ccc(-n4cnnn4)cc3)CC2)cc1` stands -4.09%.
Consider `Cc1ccc2c(c1)N(C(=O)CCC(=O)NCc1cccnc1)CCO2`, for which the inhibition was -4.82%.
With `CCCC1C(c2ccccc2)C(C#N)(C#N)C2(C#N)CC1(N)NC2=O` (centres undefined), the inhibition was 182% (active).
Regarding `C/C(=N/OC(=O)c1ccc(Br)cc1)c1ccc(C)cc1`, the inhibition was 4.46%.
Under `CCn1c(=O)c2ccccc2n(CC(=O)N2CCCc3ccccc32)c1=O` stands 0.719%; under `COc1ccc(C2=CC(c3cccc(OC)c3)n3nnnc3N2)cc1` (centres undefined), -1.03%.
Under `Cc1cc(C)c(C)c(S(=O)(=O)N[C@@H](C)C(=O)OC(C)C(=O)NC(N)=O)c1C` (some centres undefined) stands 0.241%; under `Cc1coc2c1c(C)cc1oc(=O)c(CC(=O)NCC(=O)N[C@H](C(=O)O)C(C)C)c(C)c12`, 1.45%; under `O=C(OCc1ccccc1F)c1ccc2c(c1)OCCO2`, -6.13%.
Turning to `CCCc1cc(=O)[nH]c(SCC(=O)c2c(N)n(CC(C)C)c(=O)n(C)c2=O)n1`, the inhibition is -3.84%.
Under `O=c1cc(-c2ccccc2)[nH]c2cc(F)ccc12` stands -0.193%.
Turning to `NNC(=O)C1CC(O)CN1S(=O)(=O)c1ccc(Cl)cc1` (centres undefined), the inhibition was 18% (active).
As for `O=C1C2(c3ccccc3)CN(CCCO)CC1(c1ccccc1)CN(CCCO)C2`, the figure is 1.07%; as for `c1ccc2cc(CCCc3cc4ccccc4cn3)ncc2c1`, 2.17%; as for `O=C(O)CC(CC(=O)N1CCOCC1)c1ccccc1` (centres undefined), 4.19%.
As for `CCNC(=S)N(CCN(CC)CC)Cc1cc2cc3c(cc2[nH]c1=O)OCCO3`, the inhibition was -5.92%.
As for `C[N+](C)(CCCCCC[N+](C)(C)CCCN1C(=O)c2cccc3cccc(c23)C1=O)CCCN1C(=O)c2cccc3cccc(c23)C1=O`, the figure is 0.475%; as for `CN(C)S(=O)(=O)c1ccc(NC(=O)COC(=O)Cn2[nH]c(=O)c3ccccc3c2=O)cc1`, 3.02%; as for `O=C(NCc1cccs1)C1CCN(S(=O)(=O)c2ccc3c(c2)OCCO3)CC1`, -3.5%.
Take `COC(=O)c1ccc(S(=O)(=O)N2CCC(c3nc4ccccc4o3)CC2)cc1`: the inhibition was 1.89%.
In the case of `COc1ccc(NC(=O)CSc2nc(SC)ns2)c(OC)c1`, the inhibition was 0.787%.
Take `C[N+](C)(C)CCNC(=O)c1cc[n+](Cc2ccccc2)c(/C=N/O)c1`: the inhibition was -2.86%.
`Cc1cccc(N2CC(C)Cn3c2nc2c3c(=O)n(CC(=O)OCc3ccccc3)c(=O)n2C)c1` (centres undefined): the inhibition is 0.536%.
On to `Cn1c(=O)[nH]c(=O)c2c1nc(NCCCn1ccnc1)n2Cc1cccc(Br)c1`, for which the inhibition was 17.2% (active).
Regarding `Cc1ccc2cc(CCNC(=O)c3ccc4c(c3)OCO4)c(=O)[nH]c2c1`, the inhibition was -1.83%.
`O=c1[nH]n2c(=O)c3c([nH]c2c1N=Nc1ccccc1)CCC3`: the inhibition is -4.38%.
Take `Cc1cc(C)c(C)c(S(=O)(=O)Nc2cccnc2)c1C`: the inhibition is -0.825%.
Take `O=C(CCc1nc2ccccc2c(=O)[nH]1)OCC(=O)c1cccc(Cl)c1`: the inhibition was -2.71%.
As to `O=C(NCCc1ccc(F)cc1)c1ccc2nccnc2c1`, the inhibition is 7.1%.
For `CCN1CCN(C2CCCCC2NS(=O)(=O)c2ccc(Cl)cc2)CC1` (centres undefined), the inhibition was 16.2% (active).
On to `COC(=O)c1ccc(CSc2ccc(S(=O)(=O)N3CCCCC3)cn2)cc1`, for which the inhibition was -0.0946%.
As for `CN(C)S(=O)(=O)c1ccc(NC(=O)COC(=O)c2n[nH]c3ccccc23)cc1`, the figure is 15.3% (active); as for `FC(F)Oc1ccccc1C1CC(c2ccc(Br)s2)Nc2ncnn21` (centres undefined), 2.23%; as for `CC(C)C(=O)NC(NC(=S)NC1CCS(=O)(=O)C1)C(Cl)(Cl)Cl` (centres undefined), 5.16%.
For `CC(CC(=O)N1CCN(S(=O)(=O)c2ccccc2)CC1)n1cncn1` (centres undefined), the inhibition is 0.88%.
On to `C[C@H](CO)N1C[C@H](C)[C@H](CN(C)C(=O)Nc2ccc(C(F)(F)F)cc2)Oc2c(NC(=O)c3ccncc3)cccc2C1=O`, for which the inhibition is 0.195%.
As for `Cc1cc(N2C(=O)c3ccc(C(=O)NCc4ccccc4)cc3C2=O)no1`, the figure is 0.191%; as for `Cc1cc(NC(=O)COC(=O)COc2ccc(Cl)cc2C)c([N+](=O)[O-])cc1C`, 18.3% (active).
For the compound `Cc1ccc(C(=O)CCC(=O)N(C)CC(=O)Nc2c(Cl)cccc2Cl)cc1`, the inhibition is 4.61%.
`O=C(Nc1ccccc1C(=O)N1CCCCC1)c1ccco1`: the inhibition was 20.4% (active).
Regarding `N#CCCn1ncc2ccccc21`, the inhibition is 4.72%.
As for `CC(=O)c1sc(N/N=C/c2ccc(C(C)C)cc2)nc1C`, the inhibition was 2.17%.
For the compound `COc1ccc([N+](=O)[O-])cc1N(CC(O)CN(CC(C)C)CC(C)C)S(=O)(=O)c1ccc(C)cc1` (centres undefined), the inhibition is 1.46%.
Turning to `Cc1cc(Nc2ccc(Br)cc2)nc2ccccc12`, the inhibition is -0.269%.
On to `CNc1nccc(-c2ccc(Cl)cc2)c1C#N`, for which the inhibition is -1.28%.
As for `Cc1cc(Nc2ccccc2)nc(N)n1`, the figure is 85.1% (active); as for `COc1ccc(CCc2nnc(CCC(=O)NCc3cnn(-c4ccccc4C)c3)o2)cc1`, 16.6%; as for `Nc1c(-c2ccccc2)nnn1Cc1ccccc1`, -2.36%.
Under `CCOC(=O)Cn1c(-c2cccnc2Cl)nc2ccccc21` stands 6.09%.
